Results filed as inconclusive are left out. Calls of active or inactive are those of the source. The call rests on the fitted dose curve; in most records, active means well fitted cell-killing curve with a large enough effect in the repeat runs; inconclusive means weak or mixed curves, or effect the other way; inactive means no such curve, though single readings can be large or run the other way.
Experiment: qHTS assay to identify small molecule antagonists of the glucocorticoid receptor (GR) signaling pathway - cell viability counter screen (AID 720693); further: nearly all actives have a fitted effect of over 55% in size
Settings: GR-bla HeLa viability, CellTiter-Glo luminescence, 18 h, with 5 nM dexamethasone present; series mostly up to 58.5 µM
Text: National Center for Advancing Translational Sciences [NCATS]
NIH Chemical Genomics Center [NCGC]
U.S. Environmental Protection Agency [EPA]
National Institutes of Environmental Health Sciences [NIEHS]
National Toxicology Program [NTP]
U.S. Food and Drug Administration [FDA]
The Glucocorticoid receptor (GR) is one of the members of the nuclear receptor family of ligand-dependent transcription factors. GR plays a critical role in carbohydrate, protein and lipid metabolisms and programmed cell death. CellSensor GR-bla HeLa cell line (Invitrogen) contains a beta-lactamase reporter gene under the control of the glucocorticoid response element stably integrated into HeLa cells, a cervical cancer cell line that expresses glucocorticoid receptor. The activation of the reporter gene under culture conditions can be detected by fluorescence intensity. This cell line has been used to screen the Tox21 10K compound library and to identify the compounds that inhibit the GR signaling. The cytotoxicity of the Tox21 compound library against the GR-bla HeLa cell line was tested in parallel by measuring the cell viability using CellTiter-Glo assay in the same wells.
Tox21 Assay Protocol Summary:
The GR-bla HeLa cells were dispensed at 1500 cells/5 ul/well in 1536-well black wall/clear bottom plates using a Multidrop Combi (ThermoFisher Scientific, Waltham, MA) dispenser. After the assay plates were incubated at a 37 C/5% CO2 incubator for 4 hours, 23 nL of compounds dissolved in DMSO, positive controls or DMSO only was transferred to the assay plate by a pintool station (Kalypsys, San Diego, CA), followed by addition of 1 uL of dexamethasone (5 nM, final concentration in the well). The plates were incubated at 37 C for 18 hours. After 1 uL of LiveBLAzerTM B/G FRET substrate was added using a Flying Reagent Dispenser (Aurora Discovery, San Diego, CA), the plates were incubated at room temperature (RT) for 2 hours, and fluorescence intensity was measured by an Envision plate reader (PerkinElmer, Shelton, CT). After measurement of bla assay, 3 ul CellTiter-Glo (Promega, Madison, WI) was added to measure the cytotoxicity and the plates were then incubated at RT for 30 min. The luminescence was measured using a ViewLux (Perkin Elmer) plate reader.
For `N#CCc1ccccc1[N+](=O)[O-]`, the outcome was “inactive”.
In the case of `Nc1nc(F)nc2c1ncn2[C@@H]1O[C@H](CO)[C@@H](O)[C@@H]1O`, the outcome is reported as “inactive”.
For `CN1[C@@H]2CC[C@H]1CC(NC(=O)n1c(=O)[nH]c3ccccc31)C2` (stereo not given in full), the outcome was “inactive”.
In the case of `O=C(O)c1ccccc1S`, the outcome is reported as “inactive”.
With `CO[Si](OC)(OC)OC` the outcome was “inactive”.
For `CC(C)c1cccc(O)c1`, the outcome was “inactive”.
For `O=C(O)/C=C/c1ccc(/C=C/C(=O)O)cc1`, the outcome was “inactive”.
In the case of `Cn1cnc2c(=O)[nH]c(N)nc21`, the outcome is reported as “inactive”.
For `Cc1nc(-c2ccc(OCC(C)C)c(C#N)c2)sc1C(=O)O`, the outcome was “inactive”.
In the case of `CC(=O)O[C@H](CC(=O)[O-])C[N+](C)(C)C`, the outcome is reported as “inactive”.
In the case of `C=C(C)[C@H]1CC=C(C)CC1`, the outcome is reported as “inactive”.
In the case of `CC(C)(C)N(CCO)CCO`, the outcome is reported as “inactive”.
With `CC(C)(O)c1ccccc1` the outcome was “inactive”.
For `O=C(O)c1ccccc1-c1ccc(C(F)(F)F)cc1`, the outcome was “inactive”.
With `CSc1ccc(C=O)cc1` the outcome was “inactive”.
With `C=C(C)C(=O)NCCC[N+](C)(C)C` the outcome was “inactive”.
For `CCCCNc1ccccc1`, the outcome was “inactive”.
With `O=C(O)Cc1cc(I)c(Oc2cc(I)c(O)c(I)c2)c(I)c1` the outcome was “inactive”.
With `COC[C@H](c1ccc(C(F)(F)F)cc1)N1CCN(C2(C)CCN(C(=O)c3c(C)ncnc3C)CC2)C[C@H]1C` the outcome was “inactive”.
For `O=C(O)C(O)[C@H](O)[C@@H](O)[C@H](O)[C@H](O)CO` (stereo not given in full), the outcome was “inactive”.
With `Oc1cc(O)c2c(c1)O[C@H](c1ccc(O)c(O)c1)[C@H](O)C2` the outcome was “inactive”.
In the case of `O=C1OC(=O)c2cc([N+](=O)[O-])ccc21`, the outcome is reported as “inactive”.
For `CC(C)(C)CC(C)(C)N`, the outcome was “inactive”.
In the case of `CO`, the outcome is reported as “inactive”.
With `CC(C)COC(=O)C(C)C` the outcome was “inactive”.
In the case of `Cc1ccc(Nc2ccc(O)c3c2C(=O)c2ccccc2C3=O)cc1`, the outcome is reported as “inactive”.
In the case of `C=C(C)C(=O)OCCC(C)OC(=O)C(=C)C` (stereo not given), the outcome is reported as “inactive”.
For `Nc1ccc2cc(S(=O)(=O)O)ccc2c1`, the outcome was “inactive”.
For `C/C=C1\C(=O)C[C@H]2[C@@H]3CCC4=CC(=O)CC[C@]4(C)[C@H]3CC[C@]12C`, the outcome was “inactive”.
With `CC(C)(O)Cc1ccccc1` the outcome was “inactive”.
For `CC(C)c1cccc(C(C)C)c1N`, the outcome was “inactive”.
With `CCCC(C)CO` (stereo not given) the outcome was “inactive”.
For `O=C(O)CCNC(=O)c1ccc(N=Nc2ccc(O)c(C(=O)O)c2)cc1`, the outcome was “inactive”.
For `N#CCN(CC#N)CCN(CC#N)CC#N`, the outcome was “inactive”.
For `COC(=O)[C@H]1[C@H]2C[C@@H]3c4[nH]c5cc(OC)ccc5c4CCN3C[C@H]2C[C@@H](OC(=O)COc2ccc(OC)cc2)[C@@H]1OC`, the outcome was “inactive”.
With `C#CC(O)CCCCC` (stereo not given) the outcome was “inactive”.
With `CC/C=C\C#N` the outcome was “inactive”.
For `CNc1ncnc2nc[nH]c12`, the outcome was “inactive”.
In the case of `Cn1ccc2cc3c(cc21)CCN3C(=O)Nc1cccnc1`, the outcome is reported as “inactive”.
With `NS(=O)(=O)c1cc2c(cc1Cl)NC(CSCc1ccccc1)=NS2(=O)=O` the outcome was “inactive”.

— PubChem BioAssay (Tox21)
